Bioassay records from PubChem BioAssay.
This is a sample that favours compounds with a hit; in the whole collection about 21% have one here.
DRD3 agonist: D3 dopamine receptor (human) agonism. P35462. D3R DiscoveRx beta-arrestin cells, luminescence, 90 min. max activation, %. actives 0.58% (n = 410,000); in the data active = max activation above about 30%
Target sequence (P35462 whole entry, looked up): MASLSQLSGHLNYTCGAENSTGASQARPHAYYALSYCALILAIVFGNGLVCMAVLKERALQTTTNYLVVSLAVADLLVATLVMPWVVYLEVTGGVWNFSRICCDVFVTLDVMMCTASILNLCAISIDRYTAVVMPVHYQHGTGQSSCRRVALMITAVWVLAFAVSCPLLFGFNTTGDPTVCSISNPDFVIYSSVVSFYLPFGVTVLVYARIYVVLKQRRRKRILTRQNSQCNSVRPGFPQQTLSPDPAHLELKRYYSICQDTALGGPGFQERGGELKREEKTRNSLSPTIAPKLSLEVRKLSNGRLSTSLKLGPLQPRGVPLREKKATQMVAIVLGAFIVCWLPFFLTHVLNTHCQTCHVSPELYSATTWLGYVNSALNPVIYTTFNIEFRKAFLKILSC
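Agonist-mode cell screen: cells plated at 1500/well and incubated overnight at 37 °C, then exposed to library compounds for 90 min at 37 °C. Detection reagent was added for 30–60 min at room temperature, and luminescence was read.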
IL-1B inflam inh: blocks inflammasome-driven IL-1 beta release; activity change, % at 57.5 µM; THP-1 LPS/ATP IL-1B secretion, AlphaLISA, 16 h; hits give low values; AID 743279; actives 4.7% (n = 360,000); in the data active = activity change below about -50%; inconclusive = mostly about -30% to -49%
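Secreted IL-1B measured by AlphaLISA bead assay after 16 h compound exposure of THP-1 cells; compounds (final up to 57.5 uM) added 1 h before LPS (250 ng/mL) and ATP (1.25 mM) stimulation; lower signal means less secretion.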
DT40 TDP1 no CPT: qHTS for Inhibitors of human tyrosyl-DNA phosphodiesterase 1 (TDP1): qHTS in cells in absence of CPT; DT40 Tdp1-/- hTDP1 cells, no CPT, ATP luminescence, 48 h; actives 15% (n = 420,000); AID 686978, 2013; Potency, µM (series often up to 46.2 µM), most hits filed as inhibitors; note: nearly all actives have a fitted effect of over 55% in size
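DT40 Tdp1-/-;hTDP1 cells, no CPT (DMSO vehicle only), 400 cells/well; compounds pin-transferred; ≥48 hr, 37 °C; CellTiter-Glo 30 min RT dark, luminescence read.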
DRD3 antagonist: blocks the human D3 dopamine receptor | P35462 | AID 652054 | D3R cells, DiscoveRx beta-arrestin luminescence, antagonist mode; hits give low values | max response, negative = inhibition, % | actives 2.5% (n = 360,000); in the data active = max response below about -50%; inconclusive = no clear call, values can overlap the other calls
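Cells expressing the human receptor were seeded at 1500 cells/well, incubated overnight at 37 degrees C in 5% CO2, then exposed to library compounds with dopamine controls for 90 minutes at 37 degrees C before luminescent detection.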
TDP1 cell CPT: DT40-hTDP1 cell growth loss with CPT; AID 686979; Potency, µM (titrated, usually from 46.2 µM), hits mostly inhibitors; chicken DT40 Tdp1-/-;hTDP1 cells + 20 nM CPT, ATP luminescence, 48 h; actives 12% (n = 420,000); note: nearly all actives have a fitted effect of over 55% in size
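Cell growth measured by CellTiter-Glo luminescence after a minimum 48 h, 37 C compound exposure with 20 nM CPT in Tdp1-knockout DT40 cells stably expressing hTDP1, seeded 400/well; qHTS titration format.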
ClpP mod: qHTS Assay for Activators of ClpP. ATP-dependent Clp protease proteolytic subunit (Bacillus subtilis (strain 168)), P80244. Potency, µM (titrated, usually from 57.5 µM). actives 1.9% (n = 340,000). purified B. subtilis ClpP, FRET peptide cleavage, 20 min; active = well fitted falling curve with a large enough effect; inconclusive = small, poorly fitted or top-dose-only effect; inactive = no such curve, though single readings can be large or run the other way; note: the source files actives as falling curves though it sought activators and does not explain the sign; nearly all actives have a fitted effect of over 65% in size
Target sequence (P80244 whole entry, looked up): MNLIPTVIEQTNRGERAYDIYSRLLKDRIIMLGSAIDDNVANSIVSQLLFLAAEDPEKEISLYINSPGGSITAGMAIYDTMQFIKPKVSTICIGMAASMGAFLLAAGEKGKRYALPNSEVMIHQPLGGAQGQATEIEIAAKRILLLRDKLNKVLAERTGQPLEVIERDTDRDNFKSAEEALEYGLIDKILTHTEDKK
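Buffer: 100 mM Tris/HCl pH8, 100 mM KCl, 0.05% low protease BSA, 2.5% glycerol, 0.01% Tween-20. ClpP 10 microg/mL final; 20 min RT; delta FRET normalized to ADEP and DMSO controls.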
Hits are given with their value; n = inactive; u = inconclusive; x = no result given; [ ] = dose if it differs, or a comment. Unless noted, calls come from the whole dose curve; as a rule, active = well fitted inhibition curve with a large enough effect; inconclusive = small, poorly fitted or top-dose-only effect; inactive = flat fitted curve, though single readings scatter.

SMILES	DRD3 agonist	IL-1B inflam inh	DT40 TDP1 no CPT	DRD3 antagonist	TDP1 cell CPT	ClpP mod
Cc1ccsc1/C=N/Nc1nc(=O)[nH]nc1C	n	n	15µM	n	21µM	x
Cc1ccccc1C(=O)NNC(=O)c1cc(S(=O)(=O)N2CCOCC2)ccc1C	n	n	n	n	n	n
COc1cc(-c2cc(NC=O)c3ncc(-c4ccc(C(C)=O)cc4)n3c2)ccc1O	n	n	8.2µM	n	9.2µM	n
COCCNC(=S)N(CCc1c(C)[nH]c2ccc(Cl)cc12)Cc1cccnc1	n	u	21µM	n	u	n
COc1cc(OC)c(OC)cc1CN1CCCC(c2[nH]ncc2-c2cccc(C(F)(F)F)c2)C1 (configuration not stated)	x	x	23.1µM	x	u	x
COCCn1c(SCC(=O)Nc2ccc3[nH]c(=O)[nH]c3c2)nc2ccccc21	n	n	u	n	n	x
CCOC(=O)[C@@H]1[C@H]2COc3cc(OC)ccc3[C@@H]2N2C(=O)N(c3ccc(Br)cc3)C(=O)[C@]12C	n	n	u	n	15µM	n
COc1ccc(N(C)C(=O)c2ccc3nc(-c4ccccc4)c(-c4ccccc4)nc3c2)cc1	n	n	18.4µM	n	u	n
Cc1ncc(C(O)c2ccc(N(C)C)cc2)n1Cc1ccccc1 (configuration not stated)	n	n	23.1µM	n	u	n
CCCCSc1nnc2n(CCc3ccccc3)c(=O)c3c4c(sc3n12)COC(C)(C)C4	n	n	23µM	n	23µM	n
Cc1c(Cl)cccc1NC(=O)CCC(=O)c1cccs1	n	n	u	n	n	n
CCOC(=O)c1ccccc1NC(=O)COc1coc(CN2CCc3ccccc32)cc1=O	n	n	u	n	u	n
Clc1cccc(Cc2c(C3CCCCC3)nc3ccc(Br)cn23)c1	n	n	u	n	23.1µM	n
COc1ccc(C)cc1NC(=O)CNc1ccccc1CN(C)C1CCCCC1	n	n	u	n	18µM	x
CSc1ccc(CN(C)CC(=O)NCCc2ccccc2)cc1	n	n	n	n	n	x
COc1cc(CCCN2CCNC[C@@H]2C(C)O)cc(OC)c1OC (some centres not stated)	n	n	n	u	n	n
CCOc1ccccc1NC(=O)c1ccc2c(O)c(S(=O)(=O)c3ccccc3)c(=O)[nH]c2c1	n	n	n	n	n	n
O=C1NC[C@@H](Cc2cccc3ccccc23)N(CCc2cccc(F)c2)C1=O	n	n	u	n	u	n
CCc1ccc(CNC(=O)c2cnc3sc(N4CCCCC4)nn3c2=O)cc1	n	x	n	x	n	u
COc1ccc(C2C(C(=O)Nc3cccnc3)=C(C)Nc3nc(-c4ccc(OC)c(OC)c4)nn32)cc1 (configuration not stated)	n	x	n	x	n	n
CCCCc1ccc(NC(=O)Nc2cnccn2)cc1	n	n	23.1µM	n	14.6µM	n
CCOC(=O)/C(=C\c1ccccc1)C(=O)c1cc(C(C)=O)c(Nc2ccccc2)s1	n	-101	9.2µM	u	8.2µM	n
C=C1CC2C(=O)N(Cc3ccccc3)C(C(=O)OCC)(C(=O)OCC)C1N2C(=O)OC(C)(C)C (configuration not stated)	n	n	u	n	u	n
CCC(=O)Nc1ccc2oc(-c3cccc(C)c3)nc2c1	n	n	5.8µM	n	7.3µM	n
COc1ccc(CNC(=O)Cc2ccc(NC(=O)N3CCCCc4ccccc43)cc2)cc1	n	x	23.1µM	x	u	n
SMILES	DRD3 agonist	IL-1B inflam inh	DT40 TDP1 no CPT	DRD3 antagonist	TDP1 cell CPT	ClpP mod
Cc1ccccc1NS(=O)(=O)c1cc(C(=O)NCc2ccco2)ccc1C	n	n	n	n	n	n
COc1ccc(NC(=O)CN(C)C(=O)c2ccccc2CCc2ccccc2)cc1	n	-52	n	n	n	x
COc1ccc(-c2nc3cnc(N4CCOCC4)nc3n(Cc3cccc(OC)c3)c2=O)cc1	x	x	n	x	n	x
COc1ccccc1C(=O)NCC(=O)N(C)Cc1nc2ccccc2c(=O)[nH]1	n	n	n	n	n	n
Cc1ccc(C(C)C)c(OCC(=O)Nc2cccc(NC(=O)c3ccco3)c2)c1	n	x	21µM	x	u	n
COc1ccc(NC(=O)CN(c2ccccc2OC)S(=O)(=O)c2cccs2)cc1Cl	n	n	15µM	n	u	n
COCCn1c(=N)c(S(=O)(=O)c2ccc(F)cc2)cc2c(=O)n3cccc(C)c3nc21	n	n	8.2µM	n	u	n
COc1cc(CNc2ncnc3c2ncn3[C@H]2CN(Cc3cccc(C(F)(F)F)c3)C[C@@H](COC(C)=O)O2)cc(OC)c1OC	n	n	u	n	u	n
COc1ccc(NC(=O)CN2C(=O)NC3(CCCC3)C2=O)cc1OC	n	n	n	n	n	x
Cn1nc(-c2ccccc2F)c2cc(C(=O)Nc3cc(F)ccc3F)sc21	n	x	u	x	u	n
CN1CCN(NC(=O)c2cc(S(=O)(=O)Nc3ccc(Cl)cc3)ccc2Cl)CC1	n	n	n	n	n	x
CN(C)CCCNc1c2ccccc2nc2ccccc12	n	-102.6	2.59µM	n	2.91µM	x
CC(C)Cc1nc2cc(NS(=O)(=O)N(C)C)cc(C(=O)N3CCN(c4ccccc4)CC3)c2n1C	x	x	n	x	n[9.04 µM]	x
CN(C)c1oc(-c2ccccc2Cl)nc1S(=O)(=O)c1ccccc1	n	n	21µM	n	u	n
C=CC[C@@H](Cc1ccc(F)cc1)C(=O)OC[C@@H]1CCCN1C(=O)[C@@H](CC=C)CC(=O)N[C@H](CO)Cc1ccccc1	n	u	16.4µM	u	10.3µM	n
Nc1nonc1-n1nnc(C(=O)N/N=C/c2ccc(OCc3ccccc3F)cc2)c1CNc1ccccc1	n	n	n	n	n	n
CCOC(=O)C1CCN(S(=O)(=O)c2c[nH]c(=O)[nH]c2=O)CC1	n	n	n	n	n	x
O=C(Nc1ccccc1)NC1CCCCCCC1	n	u	29µM	n	u	x
COc1ccc(/C=C(\NC(=O)c2ccccc2Cl)C(=O)NCCCC(=O)O)cc1	n	n	n	n	n	x
Cn1c2ccccc2c(=O)c2c(=O)n(-c3ccccc3)c(C3CCCCC3)nc21	n	n	u	n	u	n
CC1CCN(C(=O)CN2CCSc3ccc(S(=O)(=O)N(C)C)cc32)CC1	n	x	x	x	x	n
Cc1nc(-c2cccc(NC(=O)C3CCCCC3)c2)cs1	n	n	n	n	u	n
CC(=O)Nc1ccc(S(=O)(=O)NCCN2CCNC2=O)cc1Cl	n	n	n	n	n	n
O=C(Cn1ncc2c([nH]c3ccccc32)c1=O)N1CCN(c2ccc(F)cc2)CC1	n	n	n	n	n	n
